In all, about 5,500 compounds went through this assay and about 2,000 (36%) were called active. Another 18% or so got no clear call; they are omitted. Rule as the data show it: active = normalized growth mostly below about 0.91 (no sharp cut-off); inconclusive = no clear call, values can overlap the other calls; inactive = mostly above about 0.92. This is one part of the list.
Assay: chemical genetic growth profiling, strain panel (AID 1159580);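 also: tested at 20 µM; growth read once vehicle control cultures reached saturation at 30 °C; 1 = growth at the plate median or of vehicle wells; lower values mean less growth of the strain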
Settings: S. cerevisiae deletion strains, growth OD
[1] = locus YAR019C, strain CDC15, active compounds read low
[2] = locus YBL105C, strain PKC1, active compounds read low
[3] = locus YBR135W, strain CKS1, active compounds read low
[4] = locus YBR136W, strain MEC1, active compounds read low
[5] = locus YBR160W, strain CDC28, active compounds read low
[6] = locus YDL017W, strain CDC7, active compounds read low
[7] = locus YDL028C, strain MPS1, active compounds read low
[8] = locus YDL101C, strain DUN1, active compounds read low
[9] = locus YDL108W, strain KIN28, active compounds read low
[10] = locus YDL132W, strain cdc53, active compounds read low
[11] = locus YDL214C, strain PRR2, active compounds read low
[12] = locus YDR052C, strain DBF4, active compounds read low
[13] = locus YDR054C, strain cdc34, active compounds read low
[14] = locus YDR226W, strain ADK1, active compounds read low
[15] = locus YDR477W, strain SNF1, active compounds read low
[16] = locus YER123W, strain YCK3, active compounds read low
[17] = locus YER133W, strain GLC7, active compounds read low
[18] = locus YFL009W, strain cdc4, active compounds read low
[19] = locus YFL029C, strain CAK1, active compounds read low
[20] = locus YFR003C, strain YPI1, active compounds read low
[21] = locus YFR019W, strain FAB1, active compounds read low
[22] = locus YFR028C, strain CDC14, active compounds read low
[23] = locus YGR040W, strain KSS1, active compounds read low
[24] = locus YGR052W, strain FMP48, active compounds read low
[25] = locus YGR092W, strain DBF2, active compounds read low
[26] = locus YHR030C, strain SLT2, active compounds read low
[27] = locus YHR079C, strain IRE1, active compounds read low
[28] = locus YHR082C, strain KSP1, active compounds read low
[29] = locus YHR205W, strain SCH9, active compounds read low
[30] = locus YIL147C, strain SLN1, active compounds read low
[31] = locus YJL095W, strain BCK1, active compounds read low
[32] = locus YJL128C, strain PBS2, active compounds read low
[33] = locus YJL157C, strain FAR1, active compounds read low
[34] = locus YJR016C, strain ILV3, active compounds read low
[35] = locus YJR066W, strain TOR1 (second series), active compounds read low
[36] = locus YJR066W, strain TOR1, active compounds read low
[37] = locus YKL048C, strain ELM1, active compounds read low
[38] = locus YKL067W, strain YNK1, active compounds read low
[39] = locus YKL101W, strain HSL1, active compounds read low
[40] = locus YKL193C, strain SDS22, active compounds read low
[41] = locus YKL203C, strain TOR2, active compounds read low
[42] = locus YLR113W, strain HOG1, active compounds read low
[43] = locus YLR133W, strain CKI1, active compounds read low
[44] = locus YLR403W, strain SFP1, active compounds read low
[45] = locus YML070W, strain DAK1, active compounds read low
[46] = locus YMR001C, strain CDC5, active compounds read low
[47] = locus YMR205C, strain PFK2 (second series), active compounds read low
[48] = locus YMR277W, strain FCP1, active compounds read low
[49] = locus YNL006W, strain LST8, active compounds read low
[50] = locus YNL020C, strain ARK1, active compounds read low
[51] = locus YNL161W, strain CBK1, active compounds read low
[52] = locus YNL183C, strain NPR1, active compounds read low
[53] = locus YNL207W, strain RIO2, active compounds read low
[54] = locus YNL222W, strain SSU72, active compounds read low
[55] = locus YNL307C, strain MCK1 (second series), active compounds read low
[56] = locus YOL078W, strain AVO1, active compounds read low
[57] = locus YOL136C, strain PFK27, active compounds read low
[58] = locus YOR061W, strain CKA2, active compounds read low
[59] = locus YOR119C, strain RIO1, active compounds read low
[60] = locus YOR231W, strain MKK1, active compounds read low
[61] = locus YOR329C, strain SCD5, active compounds read low
[62] = locus YPL031C, strain PHO85, active compounds read low
[63] = locus YPL153C, strain RAD53, active compounds read low
[64] = locus YPL204W, strain HRR25, active compounds read low
[65] = locus YPL209C, strain IPL1, active compounds read low
[66] = locus YPL256C, strain CLN2, active compounds read low
[67] = locus YPR025C, strain CCL1, active compounds read low
[68] = locus YPR106W, strain ISR1, active compounds read low
[69] = locus YPR111W, strain DBF20, active compounds read low
[70] = strain NNK1, active compounds read low
[71] = strain TSCII, active compounds read low

Measured: normalized growth

CCOC(=O)c1ccc(Cl)c(N=Cc2cc(Cl)cc(Cl)c2O)c1
active: [11] 0.544 | [15] 0.533 | [16] 0.319 | [17] 0.567 | [21] 0.472 | [23] 0.591 | [24] 0.511 | [25] 0.197 | [26] 0.238 | [27] 0.238 | [28] 0.501 | [29] 0.468 | [31] 0.298 | [33] 0.401 | [36] 0.37 | [37] 0.636 | [38] 0.527 | [39] 0.608 | [41] 0.594 | [42] 0.377 | [43] 0.432 | [44] 0.364 | [45] 0.389 | [47] 0.507 | [50] 0.404 | [52] 0.413 | [55] 0.381 | [57] 0.322 | [58] 0.326 | [59] 0.569 | [60] 0.301 | [62] 0.528 | [63] 0.421 | [64] 0.421 | [66] 0.317
inactive: [1] 0.955 | [2] 0.967 | [3] 0.943 | [4] 0.956 | [5] 0.948 | [6] 0.95 | [7] 0.946 | [8] 0.974 | [9] 0.953 | [10] 0.951 | [12] 0.959 | [13] 0.957 | [14] 0.969 | [18] 0.949 | [19] 0.951 | [20] 0.946 | [22] 0.969 | [30] 0.946 | [32] 0.964 | [34] 0.956 | [35] 0.622 | [40] 0.95 | [46] 0.955 | [48] 0.954 | [49] 0.951 | [51] 0.951 | [53] 0.956 | [54] 0.951 | [56] 0.956 | [61] 0.958 | [65] 0.954 | [67] 0.947 | [68] 0.961 | [69] 0.958 | [70] 0.957 | [71] 0.957

CC(=O)c1ccc(Cl)c(N=Cc2cc(Br)cc(Br)c2O)c1
active: [1] 0.107 | [2] 0.0938 | [3] 0.0994 | [4] 0.112 | [5] 0.127 | [6] 0.104 | [7] 0.12 | [8] 0.118 | [9] 0.127 | [10] 0.402 | [11] 0.106 | [12] 0.303 | [13] 0.166 | [14] 0.621 | [15] 0.109 | [16] 0.115 | [17] 0.105 | [18] 0.0929 | [19] 0.0974 | [20] 0.0995 | [21] 0.0995 | [22] 0.102 | [23] 0.103 | [24] 0.128 | [25] 0.102 | [26] 0.141 | [27] 0.124 | [28] 0.134 | [29] 0.00344 | [30] 0.104 | [31] 0.141 | [32] 0.0977 | [33] 0.0879 | [34] 0.0892 | [35] 0.091 | [36] 0.12 | [37] 0.114 | [38] 0.0955 | [39] 0.112 | [40] 0.0908 | [41] 0.113 | [42] 0.161 | [43] 0.0941 | [44] -0.00302 | [45] 0.099 | [46] 0.0969 | [47] 0.0844 | [48] 0.0941 | [49] 0.0893 | [50] 0.103 | [51] 0.0859 | [52] 0.119 | [53] 0.0975 | [54] 0.0926 | [55] 0.103 | [56] 0.0827 | [57] 0.102 | [58] 0.0946 | [59] 0.102 | [60] 0.119 | [61] 0.0861 | [62] 0.105 | [63] 0.0925 | [64] 0.0963 | [65] 0.0856 | [66] 0.144 | [67] 0.0958 | [68] 0.0925 | [69] 0.106 | [70] 0.102 | [71] 0.102

CC(=O)c1ccc(Cl)c(N=Cc2cc(Cl)cc(Cl)c2O)c1
inactive: [1] 0.94 | [2] 0.948 | [3] 0.953 | [4] 0.941 | [5] 0.937 | [6] 0.944 | [7] 0.91 | [8] 0.932 | [9] 0.935 | [10] 0.958 | [12] 0.963 | [14] 0.948 | [18] 0.928 | [19] 0.934 | [20] 0.933 | [22] 0.939 | [30] 0.926 | [32] 0.9 | [34] 0.967 | [40] 0.941 | [46] 0.936 | [48] 0.92 | [49] 0.947 | [51] 0.955 | [53] 0.947 | [54] 0.923 | [56] 0.926 | [61] 0.953 | [65] 0.95 | [67] 0.959 | [68] 0.952 | [69] 0.931 | [70] 0.948 | [71] 0.905
active: [11] 0.303 | [15] 0.289 | [16] 0.151 | [17] 0.354 | [21] 0.222 | [23] 0.339 | [24] 0.253 | [25] 0.139 | [26] 0.159 | [27] 0.148 | [28] 0.227 | [29] 0.199 | [31] 0.139 | [33] 0.23 | [35] 0.341 | [36] 0.175 | [37] 0.441 | [38] 0.227 | [39] 0.308 | [41] 0.399 | [42] 0.192 | [43] 0.274 | [44] 0.186 | [45] 0.184 | [47] 0.304 | [50] 0.247 | [52] 0.246 | [55] 0.209 | [57] 0.197 | [58] 0.198 | [59] 0.32 | [60] 0.123 | [62] 0.269 | [63] 0.197 | [64] 0.247 | [66] 0.197
